# High-throughput results as filed in PubChem BioAssay.
# Shown are actives, neighbours in structure and some others; about 3.1% of the full set was active somewhere.
# FadD28 binding – inhibitors of FadD28 bisubstrate probe binding, primary screen, biochemical, fluorescence polarization, single point | AID 588549, 2011 | Mycobacterium tuberculosis FadD28 fatty-acid-AMP ligase | 360,000 tested, 0.22% active | inhibition, % at 12.5 µM; in the data active = inhibition above about 8.5%, passing the limit was not always enough
# BioA inh – M. tuberculosis BioA enzyme inhibitors, primary screen, biochemical, plate reader, single point, HTS; inhibition, % at 9.99 µM; 7,8-diaminopelargonic acid synthase BioA (Mycobacterium tuberculosis); purified M. tuberculosis BioA enzyme; 360,000 tested, 0.096% active; AID 602481, 2012; in the data active = inhibition above about 40%
# GDH-TPI counter-1 – GDH-TPI coupling enzyme inhibitors, primary screen, artefact control for M. tuberculosis FBA inhibitor project, biochemical, absorbance, full deck. GDH-TPI coupled enzyme counterscreen, NADH absorbance. inhibition, % at 4.8 µM. 360,000 tested, 1.2% active. AID 588335, 2011; in the data active = inhibition above about 30%;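 also: 0% = DMSO wells and 100% = wells lacking the enzyme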
# FBA Mtb inh – Mtb FBA enzyme inhibitors, primary screen, biochemical, fluorescence, strain H37Rv | Fructose-bisphosphate aldolase (Mycobacterium tuberculosis (strain ATCC 25618 / H37Rv)), … | inhibition, % at 1 µM | 360,000 tested, 2.3% active | purified M. tuberculosis FBA, fluorescence read-out;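 also: 0% = vehicle and 100% = reference inhibitor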
# Target sequence (P9WQA3 whole entry, looked up): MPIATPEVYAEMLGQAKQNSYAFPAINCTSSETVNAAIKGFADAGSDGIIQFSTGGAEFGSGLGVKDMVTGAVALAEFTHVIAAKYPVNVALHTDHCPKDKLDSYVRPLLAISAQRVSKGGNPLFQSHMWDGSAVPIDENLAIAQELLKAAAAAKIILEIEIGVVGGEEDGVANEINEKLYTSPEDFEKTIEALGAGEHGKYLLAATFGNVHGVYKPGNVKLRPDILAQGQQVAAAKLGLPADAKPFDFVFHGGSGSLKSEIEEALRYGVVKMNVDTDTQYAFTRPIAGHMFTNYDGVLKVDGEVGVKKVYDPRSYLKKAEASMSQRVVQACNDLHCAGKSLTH
# SARS 3CLpro inh – SARS-CoV 3CLpro protease inhibitors, primary screen, biochemical, quenched FRET; recombinant SARS-CoV 3CLpro, quenched FRET peptide cleavage; inhibition, % at 6 µM; 290,000 tested, 0.14% active; AID 1706, 2009; in the data active = inhibition above about 12%
# Mtb FBA confirm – M. tuberculosis aldolase blockers, biochemical, fluorescence, strain H37Rv, confirmation; shares compounds with FBA Mtb inh; purified M. tuberculosis FBA, fluorescence read-out; inhibition, % at 1 µM; 5,600 tested, 78% active; AID 651616, 2012;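 also: 0% = vehicle wells and 100% = reference inhibitor wells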
# GDH-TPI counter-2 – GDH-TPI coupling enzyme inhibitors, artefact control for M. tuberculosis FBA inhibitor project, biochemical, fluorescence, high throughput | shares compounds with FBA Mtb inh | GDH-TPI coupled enzyme counterscreen | inhibition, % at 1 µM | 5,600 tested, 81% active; in the data active = inhibition above about 10%
# * hit, by the source's call; ? = inconclusive; nt = no result given. Rule as the data show it, unless noted: active = inhibition above about 27%; inactive = the rest.
SMILES,FadD28 binding,BioA inh,GDH-TPI counter-1,FBA Mtb inh,SARS 3CLpro inh,Mtb FBA confirm,GDH-TPI counter-2
CN1CCc2c(sc3nc(NCCO)n(-c4cccc(Cl)c4)c(=O)c23)C1,-3,-1,23,71*,-2,109*,88*
CN(C)c1ccc([N+](=O)[O-])c([N+](=O)[O-])c1,-1,-2,16,-17,nt,nt,nt
CN1C(=O)c2cc(NS(C)(=O)=O)ccc2OC[C@@H]2O[C@H](CC(=O)NCc3ccc(-c4ccccc4)cc3)CC[C@@H]21,nt,5,nt,nt,nt,nt,nt
Cn1c(=O)c2cc(NC(=S)NC3CCCCC3)ccc2n1C/C=C/c1ccccc1,?,0,10,9,nt,nt,nt
O=C(C[C@H]1CC[C@H]2[C@@H](COC[C@@H](O)CN2C(=O)Nc2cccc(F)c2)O1)NCc1ccccc1Cl,nt,3,nt,nt,nt,nt,nt
COc1ccc(N2CCN(c3ncnc4c3[nH]c3ccccc34)CC2)cc1,-3,nt,3,0,4,nt,nt
Cc1cccn2c(=O)c3cc(C(N)=S)c(=N)n(CCCN4CCOCC4)c3nc12,-3,nt,-1,57*,-1,56*,55*
Cc1cc(OC(C)C(=O)NCc2ccncc2)c2c(C)c(C)c(=O)oc2c1 (configuration not stated),0,0,7,103*,4,57*,49*
C[C@H]1CN([C@@H](C)CO)C(=O)c2cccc(NC(=O)C3CCOCC3)c2O[C@@H]1CN(C)S(=O)(=O)c1cn(C)cn1,nt,-2,nt,nt,nt,nt,nt
Cn1nc(/C=C/c2ccccc2)ccc1=O,-3,1,0,31*,1,64*,56*
CSC(=NC(C)c1ccccc1)NS(=O)(=O)c1cccs1 (configuration not stated),-2,0,1,2,1,nt,nt
CC(C)C#Cc1cnc2c(c1)C(=O)N([C@@H](C)CO)C[C@H](C)[C@H](CN(C)C(=O)c1ccccc1F)O2,nt,4,nt,nt,nt,nt,nt
CNc1ccccc1C(=O)OCC(=O)Nc1ccc2c(c1)OCO2,-3,0,2,53*,nt,101*,69*
Cc1oc2cc(O)ccc2c(=O)c1-c1nncn1-c1ccccc1,-1,nt,12,10,-4,nt,nt
Cc1noc(C)c1NC(=O)N(C)C[C@@H]1Oc2ccc(NC(=O)NC(C)C)cc2C(=O)N([C@@H](C)CO)C[C@H]1C,nt,-1,nt,nt,nt,nt,nt
Nc1nc2c(c3c1c(=O)oc1ccccc13)CCCCC2,-2,-1,2,38*,-3,-11,-14
C[C@H](CO)N1C[C@H](C)[C@H](CN(C)S(=O)(=O)c2cn(C)cn2)Oc2ccc(NC(=O)Nc3cccc4ccccc34)cc2CC1=O,nt,3,nt,nt,nt,nt,nt
COc1ccc(COc2cc(-c3cccc(OC)c3)nc3ccc(NC(=O)C(C)C)cc23)cc1,-4,-1,4,43*,-3,87*,71*
Nc1nc(=S)c2ncn([C@@H]3O[C@H](CO)[C@@H](O)[C@H]3O)c2[nH]1,-3,0,27,-3,nt,nt,nt
CNC(=O)c1ccc(-c2ccccc2)s1,-3,0,5,28*,-4,78*,53*
Cc1cc(N2CCOCC2)nc2ccc(NC(=O)CCC(=O)N3CCN(c4ccc(F)cc4)CC3)cc12,-2,0,14,63*,1,84*,52*
Cc1ccc(C)c(N)c1,-4,0,2,-1,nt,nt,nt
CC(C)C(=O)Nc1ccc2c(c1)C(=O)N(C)[C@@H]1CC[C@@H](CC(=O)NCc3cccc(F)c3)O[C@@H]1CO2,nt,-8,nt,nt,nt,nt,nt
Cc1ccccc1-c1cnc2c(c1)C(=O)N([C@@H](C)CO)C[C@@H](C)[C@H](CN(C)C(=O)c1ccc(F)cc1)O2,nt,7,nt,nt,nt,nt,nt
